Consider 20 compounds from PubChem BioAssay.

A number with no mark means an inactive call. For some of these results: Measured potencies and affinities stand elsewhere. Activity calls are given as the source filed them. Unless noted, how the calls were made is not given here.

Experiment [1] in a line: antimalarial activity against Dd2 strain (AID 2302;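 active means growth inhibition above 50% at the single 2 µM test dose, taken to imply half-maximal potency below 2 µM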;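 further: 0% = DMSO untreated growth and 100% = chloroquine plus artemisinin killed control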). Conditions: P. falciparum Dd2 in RBCs, LDH growth readout, 72 h; at 2 µM; stronger effect = higher value.
Experiment [2] is described as follows: HepG2 cytotoxicity, primary screen, cytotoxicity control for P. falciparum antimalarial project, cell-based, ATP luminescence (AID 2303;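 active means inhibition above 50%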;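 further: 0% = DMSO wells and 100% = digitonin-killed cells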). Conditions: HepG2 viability, 24-48 h, at 10 µM, stronger effect = higher value.
Experiment [3] concerns the target L-lactate dehydrogenase (Plasmodium falciparum (isolate CDC / Honduras)) (UniProt Q27743). Put plainly: PfLDH activity inhibition – cell lysate, 3D7 strain, counter-screen for P. falciparum growth inhibition project (AID 2304).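 Further: 0% = vehicle and 100% = reference inhibitor.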 To be noted: P. falciparum 3D7 crude extract, LDH APAD/NBT absorbance; at 2 µM; stronger effect = higher value.
Experiment [4] can be described thus: inhibition of 3D7 malaria parasite growth – strain 3D7 (AID 2306).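 Further: 0% = DMSO wells and 100% = chloroquine plus artemisinin control wells.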 To be noted: P. falciparum 3D7 erythrocytic growth, LDH absorbance, 72 h; at 2 µM; stronger effect = higher value.
Experiment [5] addresses Calcium-dependent protein kinase 1 (Plasmodium falciparum (isolate 3D7)) (UniProt P62344). Put plainly: PfCDPK1 kinase inhibitors, biochemical, TCAMS library (AID 1159585; cut-off not given, nearly all actives have IC50 up to about 0.98 µM;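 further: inhibitors leave more ATP so luminescence rises with inhibition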). Conditions: recombinant PfCDPK1, Kinase-Glo ATP depletion luminescence.
Experiment [6] addresses Plasmodium falciparum protein kinase 6 (PK6, PF3D7_1337100) (UniProt Q8IDW1). Put plainly: PfPK6 kinase inhibitors, biochemical, TCAMS library (AID 1159586). Conditions: recombinant PfPK6, Kinase-Glo ATP depletion luminescence.
Experiment [7] addresses Protein kinase 7 (PK7), Plasmodium falciparum 3D7 (PF3D7_0213400) (UniProt Q7YTF7). Put plainly: inhibition of Plasmodium PK7 catalytic activity – biochemical, TCAMS antimalarial set, Kinase-Glo luminescence (AID 1159587). Conditions: recombinant PfPK7, Kinase-Glo ATP depletion luminescence.
For experiment [8], the target named is Calcium-dependent protein kinase 4 (Plasmodium falciparum (isolate 3D7)) (UniProt Q8IBS5). In words: PfCDPK4 kinase inhibitors, biochemical, TCAMS library (AID 1159588; cut-off not given, nearly all actives have IC50 up to about 0.91 µM). To be noted: recombinant PfCDPK4, Kinase-Glo ATP depletion luminescence.
Chain of Calcium-dependent protein kinase 4 (Plasmodium falciparum (isolate 3D7)) (Q8IBS5 whole entry, looked up): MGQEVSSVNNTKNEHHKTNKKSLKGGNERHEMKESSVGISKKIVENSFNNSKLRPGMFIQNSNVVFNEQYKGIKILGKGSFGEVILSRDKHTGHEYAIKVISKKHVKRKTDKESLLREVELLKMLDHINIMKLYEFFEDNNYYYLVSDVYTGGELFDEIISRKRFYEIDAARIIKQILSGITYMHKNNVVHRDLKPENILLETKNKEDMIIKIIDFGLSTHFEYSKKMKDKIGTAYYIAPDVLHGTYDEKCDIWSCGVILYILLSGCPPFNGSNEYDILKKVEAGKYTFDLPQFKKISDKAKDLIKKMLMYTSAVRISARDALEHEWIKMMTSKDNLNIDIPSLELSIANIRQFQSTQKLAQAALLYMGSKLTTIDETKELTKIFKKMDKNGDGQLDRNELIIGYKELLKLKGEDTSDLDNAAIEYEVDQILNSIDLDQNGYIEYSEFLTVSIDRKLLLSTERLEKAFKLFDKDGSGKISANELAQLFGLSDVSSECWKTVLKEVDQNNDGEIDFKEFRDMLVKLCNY

Chain of Calcium-dependent protein kinase 1 (Plasmodium falciparum (isolate 3D7)) (P62344 whole entry, looked up): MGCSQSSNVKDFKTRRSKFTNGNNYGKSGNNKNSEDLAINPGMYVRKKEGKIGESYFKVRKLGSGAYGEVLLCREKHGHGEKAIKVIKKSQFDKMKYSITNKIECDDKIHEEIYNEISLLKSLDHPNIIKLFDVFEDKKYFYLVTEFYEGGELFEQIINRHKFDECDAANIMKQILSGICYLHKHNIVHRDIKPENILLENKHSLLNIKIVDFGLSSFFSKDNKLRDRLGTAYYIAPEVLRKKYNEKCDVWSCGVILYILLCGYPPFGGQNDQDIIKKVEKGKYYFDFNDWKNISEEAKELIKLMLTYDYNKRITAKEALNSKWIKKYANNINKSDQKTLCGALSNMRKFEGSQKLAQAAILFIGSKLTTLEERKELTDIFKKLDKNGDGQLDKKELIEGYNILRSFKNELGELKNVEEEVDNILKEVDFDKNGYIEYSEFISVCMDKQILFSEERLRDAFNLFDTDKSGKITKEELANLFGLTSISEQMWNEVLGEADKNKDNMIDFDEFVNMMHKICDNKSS
Chain of L-lactate dehydrogenase (Plasmodium falciparum (isolate CDC / Honduras)) (Q27743 whole entry, looked up): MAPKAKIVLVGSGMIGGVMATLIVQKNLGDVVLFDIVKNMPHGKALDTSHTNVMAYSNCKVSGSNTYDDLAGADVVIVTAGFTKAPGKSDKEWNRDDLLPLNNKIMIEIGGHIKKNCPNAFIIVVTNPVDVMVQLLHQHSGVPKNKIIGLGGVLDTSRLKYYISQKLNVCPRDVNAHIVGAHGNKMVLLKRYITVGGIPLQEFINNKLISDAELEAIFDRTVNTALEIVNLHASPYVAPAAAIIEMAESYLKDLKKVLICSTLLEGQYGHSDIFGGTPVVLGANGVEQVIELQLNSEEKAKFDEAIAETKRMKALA
Chain of Protein kinase 7 (PK7), Plasmodium falciparum 3D7 (PF3D7_0213400) (Q7YTF7 1-343): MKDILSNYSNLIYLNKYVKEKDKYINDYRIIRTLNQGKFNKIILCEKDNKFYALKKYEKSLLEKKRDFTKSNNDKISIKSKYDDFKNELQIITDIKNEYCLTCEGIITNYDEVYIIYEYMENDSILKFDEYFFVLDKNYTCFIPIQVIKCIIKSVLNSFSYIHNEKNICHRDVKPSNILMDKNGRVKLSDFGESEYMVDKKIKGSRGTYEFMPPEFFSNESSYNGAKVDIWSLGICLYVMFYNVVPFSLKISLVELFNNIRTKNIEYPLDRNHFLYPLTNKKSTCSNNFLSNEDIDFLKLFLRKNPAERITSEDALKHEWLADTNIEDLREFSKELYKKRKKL
Chain of Plasmodium falciparum protein kinase 6 (PK6, PF3D7_1337100) (Q8IDW1 1-305): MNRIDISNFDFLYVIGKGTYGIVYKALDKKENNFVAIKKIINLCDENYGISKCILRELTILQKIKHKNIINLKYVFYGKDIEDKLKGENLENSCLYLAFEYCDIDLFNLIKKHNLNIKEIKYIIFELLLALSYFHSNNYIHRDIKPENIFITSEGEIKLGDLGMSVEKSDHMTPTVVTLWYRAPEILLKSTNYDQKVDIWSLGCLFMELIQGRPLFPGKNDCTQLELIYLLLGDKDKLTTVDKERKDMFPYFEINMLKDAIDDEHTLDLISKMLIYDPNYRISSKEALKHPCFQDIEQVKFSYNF

Take `O=C(Nc1ccc(-c2ccccc2)cc1)Nc1cccc(Cn2ncc(N3CCNCC3)c(Cl)c2=O)c1`: the growth inhibition in experiment [1] is 59% (active); in experiment [4] it was 100% (active). Moreover, the figures for the inhibition in experiment [2] and in experiment [3] were 30% and 5%, respectively. Besides, the result in experiment [5], in experiment [6], in experiment [7] and in experiment [8] was inactive.

Regarding `CC(C)(C)c1ccc2nc(-c3ccc(C(=O)NCCCc4ccccc4)cc3)[nH]c2c1`, the growth inhibition in experiment [1] was 14%; in experiment [4], 95% (active). Also, the figures for the inhibition in experiment [2] and in experiment [3] were 11% and 5%, respectively. For the same compound, the outcome in experiment [5], in experiment [6], in experiment [7] and in experiment [8] was inactive.

Consider `CCCN(Cc1ccc(OCC)cc1)Cc1cc(=O)c2cc(Cl)ccc2[nH]1`, for which the growth inhibition in experiment [1] and in experiment [4] was 82% (active) in each case. For the same compound, the inhibition was 47% in experiment [2] and 1% in experiment [3]. Besides, the outcome in experiment [5], in experiment [6], in experiment [7] and in experiment [8] was inactive.

As to `Cc1nnc(N2C(=N)SC(=Cc3ccc(-c4ccc(OC(F)(F)F)cc4)o3)C2=O)s1`, the growth inhibition in experiment [1] was 58% (active); in experiment [4], 85% (active). Also, the values for the inhibition in experiment [2] and in experiment [3] were 37% and -7%, respectively. Further, the result in experiment [5], in experiment [6], in experiment [7] and in experiment [8] was inactive.

Take `NC(N)=NN=CC(=O)Nc1ccc(Cl)c(C(F)(F)F)c1`: the growth inhibition in experiment [1] is 0%; in experiment [4] it was 100% (active). The inhibition is -6% in experiment [2] and 0% in experiment [3]. Besides, the result in experiment [5], in experiment [6], in experiment [7] and in experiment [8] was inactive.

On to `O=c1c2ccccc2[nH]c2nc3ccccc3c(Nc3ccccc3)c12`, for which the growth inhibition in experiment [1] is 97% (active); in experiment [4], 98% (active). In addition, the inhibition was 8% in experiment [2] and 6% in experiment [3]. For the same compound, the outcome in experiment [5], in experiment [6], in experiment [7] and in experiment [8] was inactive.

On to `CNC(=O)C(C)N(c1ccc(Cl)cc1)c1nc(C(C)(C)C)cs1` (stereo not given), for which the growth inhibition in experiment [1] was 98% (active); in experiment [4] it was 99% (active). Moreover, the inhibition in experiment [2] is 0%; in experiment [3] it was 7%. The outcome in experiment [5], in experiment [6], in experiment [7] and in experiment [8] was inactive.

As for `CC(C)N1CCN(C(CN2CCN(CCCOc3ccc4nonc4c3)CC2)c2ccc(F)cc2)CC1` (stereo not given), the values for the growth inhibition in experiment [1] and in experiment [4] were 40% and 97% (active), respectively. Moreover, the inhibition in experiment [2] and in experiment [3] was -3% in each case. Besides, the outcome in experiment [5], in experiment [6], in experiment [7] and in experiment [8] was inactive.

On to `Cc1cccc(CNc2nc(C)cc(N[C@@H](Cc3ccccc3)C(=O)NCc3cccc(F)c3)n2)c1`, for which the growth inhibition is 82% (active) in experiment [1] and 101% (active) in experiment [4]. The inhibition in experiment [2] was 39%; in experiment [3], -2%. In addition, the result in experiment [5], in experiment [6], in experiment [7] and in experiment [8] was inactive.

Turning to `Cn1cncc1C(=O)Nc1cccc(-c2ccc(-c3nc4ccccc4[nH]3)cc2)c1`, the growth inhibition is 11% in experiment [1] and 99% (active) in experiment [4]. Further, the inhibition in experiment [2] is -5%; in experiment [3], 1%. For the same compound, the outcome in experiment [5], in experiment [6], in experiment [7] and in experiment [8] was inactive.

In the case of `CC1(C)N=C(N)N=C(N)N1OCc1cccc(C#N)c1`, the results for the growth inhibition in experiment [1] and in experiment [4] were 2% and 94% (active), respectively. Further, the figures for the inhibition in experiment [2] and in experiment [3] were 57% (active) and 5%, respectively. Further, the result in experiment [5], in experiment [6], in experiment [7] and in experiment [8] was inactive.

With `CC(C)(C)c1ccccc1SC1=C(O)CC2(CCNCC2)OC1=O`, the growth inhibition in experiment [1] is -4%; in experiment [4], 99% (active). Also, the inhibition in experiment [2] is 0%; in experiment [3], 2%. Also, the result in experiment [5], in experiment [6], in experiment [7] and in experiment [8] was inactive.

Take `CCCC1N=C(N)N=C(N)N1c1ccc(OC)cc1` (stereo not given): the growth inhibition was 4% in experiment [1] and 96% (active) in experiment [4]. For the same compound, the inhibition in experiment [2] was -2%; in experiment [3] it was -3%. The outcome in experiment [5], in experiment [6], in experiment [7] and in experiment [8] was inactive.

Consider `CCCc1cc(OC)c(CC2c3cccc(O)c3CCN2C)cc1OC` (stereo not given), for which the growth inhibition is 99% (active) in experiment [1] and 100% (active) in experiment [4]. Also, the inhibition in experiment [2] was 3%; in experiment [3] it was 0%. For the same compound, the outcome in experiment [5], in experiment [6], in experiment [7] and in experiment [8] was inactive.

For `CCc1c(CCNCCCCCCNCCc2ccc3c(c2C)OCO3)ccc2c1OCO2`, the growth inhibition was 7% in experiment [1] and 101% (active) in experiment [4]. Besides, the values for the inhibition in experiment [2] and in experiment [3] were 59% (active) and 7%, respectively. In addition, the outcome in experiment [5], in experiment [6], in experiment [7] and in experiment [8] was inactive.

On to `Oc1ccc(CCNc2nc(NCCCOc3ccccc3-c3ccncc3)nc(N3CCNCC3)n2)cc1`, for which the results for the growth inhibition in experiment [1] and in experiment [4] were -3% and 96% (active), respectively. Also, the inhibition in experiment [2] is 8%; in experiment [3], 1%. Besides, the result in experiment [5], in experiment [6], in experiment [7] and in experiment [8] was inactive.

Regarding `COc1ccc(-c2nc3nc4ccccc4cc3[nH]2)c(OCC(O)CNC(C)C)c1` (stereo not given), the growth inhibition was 96% (active) in experiment [1] and 98% (active) in experiment [4]. The inhibition in experiment [2] was 19%; in experiment [3], -1%. The outcome in experiment [5], in experiment [6], in experiment [7] and in experiment [8] was inactive.

As for `c1ccc(CN2CCC(NCc3ccccc3-c3ccc(CNCc4ccc5c(c4)OCO5)cc3)CC2)cc1`, the growth inhibition in experiment [1] was 49%; in experiment [4], 102% (active). In addition, the inhibition in experiment [2] was 26%; in experiment [3], 3%. For the same compound, the result in experiment [5], in experiment [6], in experiment [7] and in experiment [8] was inactive.

On to `Cc1cc(N[C@@H](Cc2ccccc2)C(=O)NCCc2ccccc2)nc(NCCc2ccccc2)n1`, for which the results for the growth inhibition in experiment [1] and in experiment [4] were 57% (active) and 100% (active), respectively. In addition, the inhibition in experiment [2] was -4%; in experiment [3] it was -2%. The outcome in experiment [5], in experiment [6], in experiment [7] and in experiment [8] was inactive.

With `O=S(=O)(NCCN1CCCC1)c1ccc(-c2ccc(CN3Cc4ccccc4C3)cc2)s1`, the growth inhibition in experiment [1] was 18%; in experiment [4], 89% (active). In addition, the inhibition is 19% in experiment [2] and 5% in experiment [3]. Besides, the result in experiment [5], in experiment [6], in experiment [7] and in experiment [8] was inactive.
